Test [1] can be described thus: qHTS profiling of the MIPE4 collection as inhibitors of Plasmodium falciparum (3D7) proliferation (AID 743344).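 Further: scaled between DMSO vehicle wells and 0.29 µM artemisinin as full inhibition.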 As to conditions: P. falciparum 3D7 in erythrocytes, SYBR Green DNA fluorescence, 72 h; at 28.5 µM unless noted. The method in brief:
(§1)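 Parasite DNA was quantified by SYBR Green I fluorescence (ex 485, em 535 nm) after overnight lysis in saponin/Triton buffer at room temperature. Cultures at 0.3% parasitemia and 2.5% hematocrit were first exposed to compound for 72 h at 37 C; signals were normalised to artemisinin (0.29 uM) and vehicle wells.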
(In qHTS, concentration-response curves come from the screen itself.)

The nature of test [2]: qHTS profiling of the MIPE4 collection as inhibitors of Plasmodium falciparum (DD2) proliferation (AID 743345). To be noted: P. falciparum Dd2 in erythrocytes, SYBR Green DNA, 72 h; at 28.5 µM unless noted. In outline: as §1
The nature of test [3]: qHTS profiling of the MIPE4 collection as inhibitors of Plasmodium falciparum (DD2) proliferation (Rep 2) (AID 743346). As to conditions: P. falciparum Dd2 in erythrocytes, SYBR Green DNA, 72 h; at 28.5 µM unless noted. In outline: as §1
Test [4] is described as follows: qHTS profiling of the MIPE4 collection as inhibitors of Plasmodium falciparum (HB3) proliferation (AID 743347).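 Further: plate controls were DMSO vehicle wells for no effect and artemisinin wells for full effect.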 As to conditions: P. falciparum HB3 in erythrocytes, SYBR Green DNA, 72 h; at 28.5 µM unless noted. The method in brief: as §1
A short description of test [5]: High-throughput drug toxicity screening in the BPDCN cell line Gen2.2 (AID 1224824).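 Further: cells exposed to compounds for 48 h before reading.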 To be noted: Gen2.2 BPDCN cells; at 45.8 µM (top of the series) unless noted. In outline:
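CellTiter-Glo luminescence read after 48 h compound exposure at 37 C defines viability; percent activity set with DMSO as 100% and bortezomib (9.2 uM final) as 0%. 500 exponentially growing cells per well, RPMI plus 10% FBS.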

The nature of test [6]: High-throughput drug toxicity screening in the BPDCN cell line Cal-1 (AID 1224825). As to conditions: Cal-1 BPDCN cell viability, qHTS; at 45.8 µM (top of the series) unless noted. In outline:
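Percent activity derived from CellTiter-Glo luminescence, scaling DMSO to 100% and 9.2 uM final bortezomib to 0%. BPDCN Cal-1 cells (500/well, RPMI plus 10% FBS) incubated with compounds 48 hours at 37C before reading.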

Test [7] in a line: qHTS assay for measurement of the activity of small molecule inhibitors on Zika virus induced Caspase-3 activity in human iPSC derived neural progenitor cells (hNPCs) (AID 1224857; active means well fitted curve in the direction sought with a large enough effect; an effect the other way counts as inactive or inconclusive; further: nearly all actives have a fitted effect of over 65% in size; further: potency means the concentration at half of the fitted maximal effect). In outline: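 Values are percent inhibition of virus-induced caspase-3/7 signal, scaled between uninfected cells and ZIKV-infected cells. Infection used 2 FFU/cell for 6 h after 1 h compound exposure.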

Test [8] in a line: qHTS assay for measurement of the activity of small molecule inhibitors on Zika virus induced Caspase-3 activity in human astrocytoma cells (AID 1224859; active means well fitted curve in the direction sought with a large enough effect; an effect the other way counts as inactive or inconclusive; further: potency means the concentration at half of the fitted maximal effect). In outline:
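Compound added 1 h pre-infection; ZIKV 2 FFU/cell on SNB-19 cells, 6 h, 37 C/5% CO2. Caspase-Glo 3/7 luminescence; values as % inhibition of ZIKV-induced caspase activity.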

The nature of test [9]: qHTS Screen of the MIPE 4.0 Collection Against Ewings Sarcoma (RDES) (AID 1259252; active means well fitted curve in the direction sought with a large enough effect; an effect the other way counts as inactive or inconclusive; further: nearly all actives have a fitted effect of over 35% in size; further: potency means the concentration at half of the fitted maximal effect). In outline: (§2)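 Cells plated in serum-containing RPMI (5% FBS) and treated with compound dilutions for 48 h. Readout luminescent viability; normalization relied on vehicle (no inhibition) and media-only columns (full inhibition).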
The nature of test [10]: qHTS Screen of the MIPE 4.0 Collection Against Ewings Sarcoma (EW8) (AID 1259255; active means well fitted curve in the direction sought with a large enough effect; an effect the other way counts as inactive or inconclusive;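 further: 100% = DMSO-treated cells and 0% = medium-only wells without cells; nearly all actives have a fitted effect of over 35% in size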). In outline: as §2
The nature of test [11]: qHTS Screen of the MIPE 4.0 Collection Against Ewings Sarcoma (TC32) (AID 1259256; active means well fitted curve in the direction sought with a large enough effect; an effect the other way counts as inactive or inconclusive;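 further: 100% = DMSO-treated cells and 0% = medium-only wells without cells; nearly all actives have a fitted effect of over 45% in size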). The method in brief: as §2
Test [12] is described as follows: qHTS profiling for inhibitors of Plasmodium falciparum (HB3) proliferation (AID 743324; active means well fitted curve in the direction sought with a large enough effect; an effect the other way counts as inactive or inconclusive;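 further: 100% = DMSO vehicle wells and 0% = artemisinin-treated control wells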). To be noted: Plasmodium falciparum HB3 blood-stage proliferation; at 28.7 µM (top of the series) unless noted. In outline: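 SYBR Green fluorescence (485 ex/535 em) of lysed cultures, incubated overnight at room temperature in the dark, quantifies parasite DNA. Infected erythrocytes at 0.3% parasitemia and 2.5% hematocrit were exposed 72 h; values normalized to DMSO and 0.29 uM artemisinin controls.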

A short description of test [13]: Identifying Small Molecule Inhibitors of Pancreatic Cancer Stem Cells (SN12C, Adherent) (AID 1259358; active means well fitted curve in the direction sought with a large enough effect; an effect the other way counts as inactive or inconclusive;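 further: cell survival measured after 48 h of compound exposure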). The method in brief:
(§3)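 Pre-formed 14-day tumor spheroids or adherent cells dosed and incubated 48 h, 37C, 5% CO2. Viability assessed by CellTiter-Glo.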

The nature of test [14]: Identifying Small Molecule Inhibitors of Pancreatic Cancer Stem Cells (SN12C, Spheroid) (AID 1259360; active means well fitted curve in the direction sought with a large enough effect; an effect the other way counts as inactive or inconclusive;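 further: 100% = DMSO-treated cells and 0% = wells without cells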). As to conditions: Potency: SN12C spheroid viability. The method in brief: (§4)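 Endpoint: ATP-based luminescence, 48 h drug exposure. Bortezomib at 9.2 uM final as full-kill control; DMSO vehicle as negative control; activity normalized between vehicle and cell-free wells.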

Test [15] is described as follows: Identifying Small Molecule Inhibitors of Pancreatic Cancer Stem Cells (A278, Adherent) (AID 1259361; active means well fitted curve in the direction sought with a large enough effect; an effect the other way counts as inactive or inconclusive;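 further: 100% = DMSO-treated cells and 0% = cell-free media-only wells; nearly all actives have a fitted effect of over 35% in size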). The method in brief:
as §3

Test [16] can be described thus: Identifying Small Molecule Inhibitors of Pancreatic Cancer Stem Cells (Panc1, Adherent) (AID 1259362; active means well fitted curve in the direction sought with a large enough effect; an effect the other way counts as inactive or inconclusive;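 further: compound exposure lasted 48 h before the viability read; plate controls were DMSO-treated cells for no effect and cell-free media wells for full effect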). As to conditions: Potency: viability. The method in brief: as §4
Test [17] is described as follows: qHTS Screen of the MIPE 4.0 Collection Against Ewings Sarcoma (TC71) (AID 1259253; active means well fitted curve in the direction sought with a large enough effect; an effect the other way counts as inactive or inconclusive; further: potency means the concentration at half of the fitted maximal effect; nearly all actives have a fitted effect of over 40% in size). In outline: as §2

Inconclusive results are not listed. The source made the active and inactive calls. Unless noted, how the calls were made is not given here.

Regarding `CC(C)[C@H](O)C(=O)N[C@@H](C)C(=O)N[C@@H]1C(=O)N(C)CCc2ccccc21`, the parasite growth, % of DMSO control in [1] is 13.3%. In addition, the parasite growth remaining, % of DMSO control (lower = more inhibition) in [2] was 14.9%. In [3], the parasite growth, % of control (lower = inhibition) is 26.2%. The growth, % of control in [4] worked out at 17.8%. The cell viability, % of control (lower = more cytotoxic) in [5] came out at 95.1%. Also, the viability (% of control) in test [6] turned out to be 95.1%. Moreover, the Potency entry in test [7], in [8], in test [10] and in [11] was “inactive” throughout. For the same compound, the Potency in test [9] is 16.6 µM (active).
`Cn1cc(-c2ccc3nnc(Sc4ccc5ncccc5c4)n3n2)cn1` registered a remaining proliferation (% of control), lower = more inhibition in test [12] of 72.7%. In test [1], this compound yielded a parasite growth, % of DMSO control of 36.1%. Besides, the parasite growth remaining, % of DMSO control (lower = more inhibition) in test [2] stood at 86.3%. In addition, the parasite growth, % of control (lower = inhibition) in test [3] stood at 42.5%. Besides, in [5], the cell viability, % of control (lower = more cytotoxic) was determined as 121%. The viability (% of control) in test [6] came to 102%. Moreover, the Potency entry in test [7], in [8], in [10], in test [13], in test [14] and in test [16] was “inactive” each time. The Potency in [9] is 20.9 µM (active). In addition, the IC50 (viability decrease) result in test [15] was “inactive”.
In test [1], `COc1ccc(C=CC(=O)Nc2ccccc2C(=O)O)cc1OC` came in with a parasite growth, % of DMSO control of 24.6%. The parasite growth remaining, % of DMSO control (lower = more inhibition) in [2] amounted to 90.5%. Also, the parasite growth, % of control (lower = inhibition) in test [3] turned out to be 48.9%. The same compound showed a growth, % of control in test [4] of 32%. Further, the cell viability, % of control (lower = more cytotoxic) in [5] came out at 188%. For the same compound, the viability (% of control) in test [6] amounted to 104%. For the same compound, the Potency in [7] and in [8] was 2.64 µM (active) each time. For the same compound, the Potency entry in [9] and in test [10] was “inactive” throughout.
`OC[C@H]1O[C@@H](Oc2ccc(O)cc2)[C@H](O)[C@@H](O)[C@H]1O` registered a parasite growth, % of DMSO control in [1] of 82.1%. For the same compound, the parasite growth remaining, % of DMSO control (lower = more inhibition) in [2] came to 94.8%. Besides, the parasite growth, % of control (lower = inhibition) in test [3] came to 127%. In test [4], this compound returned a growth, % of control of 93.4%. Further, the cell viability, % of control (lower = more cytotoxic) in test [5] was determined as 146%. In addition, in test [6], the viability (% of control) worked out at 83.5%. Further, the Potency result in test [7], in test [8] and in test [9] was “inactive” each time. For the same compound, the Potency in test [17] is 18.7 µM (active).
In test [1], `COc1cc(Nc2nc3ccccc3nc2NS(=O)(=O)c2ccc(NC(=O)c3ccc(C)c(OC)c3)cc2)cc(OC)c1` came in with a parasite growth, % of DMSO control of 42%. The parasite growth remaining, % of DMSO control (lower = more inhibition) in test [2] came out at 40.5%. Further, in [3], the parasite growth, % of control (lower = inhibition) came out at 32.8%. Also, the growth, % of control in test [4] amounted to 17.6%. Also, the cell viability, % of control (lower = more cytotoxic) in [5] worked out at 32.5%. Moreover, in test [6], the viability (% of control) was found to be 78.5%. The Potency entry in [7] and in test [8] was “inactive” throughout. For the same compound, the figures for the Potency in [9] and in [17] were 18.7 µM (active) and 20.9 µM (active), respectively.
Regarding `NCC1CCC(C(=O)O)CC1` (centres undefined), the parasite growth, % of DMSO control in [1] came to 428%. Further, the parasite growth remaining, % of DMSO control (lower = more inhibition) in [2] was determined as 105%. The parasite growth, % of control (lower = inhibition) in test [3] stood at 104%. The growth, % of control in test [4] amounted to 159%. Further, the cell viability, % of control (lower = more cytotoxic) in test [5] worked out at 110%. The viability (% of control) in [6] amounted to 115%. The Potency result in [7], in [8] and in [9] was “inactive” each time. Further, the Potency in test [17] was 9.35 µM (active).
On to `O=C(CCCN1CCN(c2ccc(F)cc2)CC1)NC1c2ccccc2CSc2ccccc21` (centres undefined), for which the parasite growth remaining, % of DMSO control (lower = more inhibition) in [2] is 98.7%. Moreover, the parasite growth, % of control (lower = inhibition) in test [3] came out at 80.9%. The compound further gave a growth, % of control in [4] of 57.9%. The cell viability, % of control (lower = more cytotoxic) in [5] is 91.5%. In addition, in test [6], the viability (% of control) was determined as 58.7%. The Potency result in test [7] and in test [8] was “inactive” in each case. Moreover, the Potency in [9] is 14.8 µM (active); in [17] it was 16.6 µM (active).

(Values after PubChem BioAssay (NCATS).)
